According to PubChem BioAssay AID1159580 (chemical genetic matrix, 2015):
Screen size: about 5,500 compounds; about 2,000 (36%) were called active. Roughly 18% stayed inconclusive and do not appear here. Some of the results follow. Unmarked numbers belong to inactive results. No stated cut-off is given here; in the data, active means normalized growth mostly below about 0.91 (no sharp cut-off); inconclusive means no clear call, values can overlap the other calls; inactive means mostly above about 0.92.

Assay: chemical genetic growth profiling, strain panel (AID 1159580);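 further: tested at 20 µM; growth read once vehicle control cultures reached saturation at 30 °C; 1 = growth at the plate median or of vehicle wells; lower values mean less growth of the strain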
Details: S. cerevisiae deletion strains, growth OD

## CC1(C)C(=O)C=C[C@@]2(C)C1=C(O)C(=O)[C@]1(C)C2CC[C@@]2(C)[C@H](c3ccoc3)C[C@H]3O[C@]321 (stereo partly specified)
Locus YJL187C, strain SWE1, active compounds read low
  normalized growth: 0.928
Locus YJR043C, strain POL32, active compounds read low
  normalized growth: 0.781 (active)
Locus YJR066W, strain TOR1, active compounds read low
  normalized growth: 0.757 (active)
Locus YKL009W, strain mrt4, active compounds read low
  normalized growth: 0.885
Locus YKL068W, active compounds read low
  normalized growth: 0.942
Locus YKL085W, strain MDH1 (second series), active compounds read low
  normalized growth: 0.885 (active)
Locus YKL085W, strain MDH1, active compounds read low
  normalized growth: 0.885 (active)
Locus YKL160W, strain elf1, active compounds read low
  normalized growth: 0.872 (active)
Locus YKL190W, strain CNB1, active compounds read low
  normalized growth: 0.751 (active)
Locus YKR001C, strain vps1, active compounds read low
  normalized growth: 0.777 (active)
Locus YKR026C, strain gcn3, active compounds read low
  normalized growth: 0.965
Locus YKR091W, strain srl3, active compounds read low
  normalized growth: 0.969
Locus YLL001W, strain dnm1, active compounds read low
  normalized growth: 0.931
Locus YLL026W, active compounds read low
  normalized growth: 0.944
Locus YLL041C, strain sdh2, active compounds read low
  normalized growth: 0.991
Locus YLR027C, strain aat2, active compounds read low
  normalized growth: 0.791 (active)
Locus YLR039C, strain RIC1, active compounds read low
  normalized growth: 0.404 (active)
Locus YLR058C, strain SHM2, active compounds read low
  normalized growth: 0.782 (active)
Locus YLR102C, strain apc9, active compounds read low
  normalized growth: 0.967
Locus YLR113W, strain HOG1, active compounds read low
  normalized growth: 0.776 (active)
Locus YLR221C, strain rsa3, active compounds read low
  normalized growth: 0.759 (active)
Locus YLR258W, strain gsy2, active compounds read low
  normalized growth: 0.88 (active)
Locus YLR262C, strain YPT6 (second series), active compounds read low
  normalized growth: 0.624 (active)
Locus YLR262C, strain YPT6, active compounds read low
  normalized growth: 0.382 (active)
Locus YLR268W, strain sec22, active compounds read low
  normalized growth: 0.788 (active)
Locus YLR320W, strain mms22, active compounds read low
  normalized growth: 0.639 (active)
Locus YLR342W, strain FKS1 (second series), active compounds read low
  normalized growth: 0.578 (active)
Locus YLR342W, strain FKS1, active compounds read low
  normalized growth: 0.881 (active)
Locus YLR357W, strain rsc2, active compounds read low
  normalized growth: 1.03
Locus YLR370C, strain arc18, active compounds read low
  normalized growth: 0.959
Locus YLR371W, strain rom2, active compounds read low
  normalized growth: 0.706 (active)
Locus YLR384C, strain iki3, active compounds read low
  normalized growth: 0.973
Locus YLR418C, strain cdc73, active compounds read low
  normalized growth: 0.318 (active)
Locus YML016C, strain PPZ1, active compounds read low
  normalized growth: 0.887 (active)
Locus YML032C, strain rad52, active compounds read low
  normalized growth: 0.811 (active)
Locus YML120C, strain ndi1, active compounds read low
  normalized growth: 0.884 (active)
Locus YML124C, strain tub3, active compounds read low
  normalized growth: 0.922 (active)
Locus YMR058W, strain fet3, active compounds read low
  normalized growth: 0.875 (active)
Locus YMR078C, strain ctf18, active compounds read low
  normalized growth: 0.936
Locus YMR125W, strain sto1, active compounds read low
  normalized growth: 0.876 (active)
Locus YMR129W, active compounds read low
  normalized growth: 0.969
Locus YMR205C, strain PFK2, active compounds read low
  normalized growth: 0.674 (active)
Locus YMR223W, strain ubp8, active compounds read low
  normalized growth: 0.865 (active)
Locus YMR231W, strain pep5, active compounds read low
  normalized growth: 0.931
Locus YMR307W, strain GAS1, active compounds read low
  normalized growth: 0.502 (active)
Locus YNL067W, strain RPL9B, active compounds read low
  normalized growth: 0.876
Locus YNL071W, strain lat1, active compounds read low
  normalized growth: 0.44 (active)
Locus YNL183C, strain NPR1, active compounds read low
  normalized growth: 0.848
Locus YNL209W, strain ssb2, active compounds read low
  normalized growth: 0.943
Locus YNL233W, strain BNI4, active compounds read low
  normalized growth: 0.706 (active)
Locus YNL248C, strain rpa49, active compounds read low
  normalized growth: 0.938
Locus YNL250W, strain rad50, active compounds read low
  normalized growth: 0.97
Locus YNL271C, strain bni1, active compounds read low
  normalized growth: 0.96
Locus YNL298W, strain CLA4, active compounds read low
  normalized growth: 0.922
Locus YNL307C, strain MCK1, active compounds read low
  normalized growth: 0.505 (active)
Locus YNL322C, strain KRE1 (second series), active compounds read low
  normalized growth: 0.981
Locus YNR049C, strain mso1, active compounds read low
  normalized growth: 0.962
Locus YNR052C, strain pop2, active compounds read low
  normalized growth: 0.863 (active)
Locus YOL006C, strain TOP1, active compounds read low
  normalized growth: 0.666
Locus YOL012C, strain htz1
  normalized growth: 0.626
Locus YOL147C, strain pex11, active compounds read low
  normalized growth: 0.804 (active)
Locus YOR001W, strain rrp6, active compounds read low
  normalized growth: 0.841 (active)
Locus YOR061W, strain CKA2, active compounds read low
  normalized growth: 0.847 (active)
Locus YOR069W, strain VPS5, active compounds read low
  normalized growth: 0.889 (active)
Locus YOR070C, strain gyp1, active compounds read low
  normalized growth: 0.809 (active)
Locus YOR080W, strain dia2, active compounds read low
  normalized growth: 0.964
Locus YOR083W, strain WHI5, active compounds read low
  normalized growth: 0.875 (active)
Locus YOR106W, strain vam3, active compounds read low
  normalized growth: 0.801 (active)
Locus YOR136W, strain idh2, active compounds read low
  normalized growth: 0.891 (active)
Locus YOR144C, strain elg1, active compounds read low
  normalized growth: 0.855 (active)
Locus YOR184W, strain ser1, active compounds read low
  normalized growth: 0.487 (active)
Locus YOR231W, strain MKK1, active compounds read low
  normalized growth: 0.706 (active)
Locus YOR265W, strain rbl2, active compounds read low
  normalized growth: 0.918 (active)
Locus YOR270C, strain vph1, active compounds read low
  normalized growth: 0.897
Locus YOR290C, strain snf2, active compounds read low
  normalized growth: 0.84 (active)
Locus YOR316C, strain cot1, active compounds read low
  normalized growth: 0.984
Locus YPL051W, strain arl3, active compounds read low
  normalized growth: 0.831 (active)
Locus YPL078C, strain atp4, active compounds read low
  normalized growth: 0.939
Locus YPL106C, strain sse1, active compounds read low
  normalized growth: 0.91
Locus YPL240C, strain hsp82, active compounds read low
  normalized growth: 0.861 (active)
Locus YPL256C, strain CLN2, active compounds read low
  normalized growth: 0.747 (active)
Locus YPR119W, strain clb2, active compounds read low
  normalized growth: 0.915 (active)
Locus YPR141C, strain kar3, active compounds read low
  normalized growth: 0.96
Locus YPR163C, strain tif3, active compounds read low
  normalized growth: 0.665 (active)
Locus YPR167C, strain met16, active compounds read low
  normalized growth: 0.85 (active)
Strain wtn01, active compounds read low
  normalized growth: 0.765 (active)
